Test results: PMC4336329 (PLoS ONE, 2015)
In all, about 310,000 compounds went through this assay and about 14,000 (4.5%) showed an effect of 50% or more. Effects have a minus sign here. The sample holds strong results, similar compounds and a random draw of the others, so the mix is not that of the screen.

The compounds below were run against human ether-à-go-go-related gene (hERG) potassium channel (human, UniProt Q12809) (assay: primary screen, population patch clamp on CHO cells stably expressing hERG; higher = less effect of the substance).
Sequence of human ether-à-go-go-related gene (hERG) potassium channel (Q12809 whole entry, looked up): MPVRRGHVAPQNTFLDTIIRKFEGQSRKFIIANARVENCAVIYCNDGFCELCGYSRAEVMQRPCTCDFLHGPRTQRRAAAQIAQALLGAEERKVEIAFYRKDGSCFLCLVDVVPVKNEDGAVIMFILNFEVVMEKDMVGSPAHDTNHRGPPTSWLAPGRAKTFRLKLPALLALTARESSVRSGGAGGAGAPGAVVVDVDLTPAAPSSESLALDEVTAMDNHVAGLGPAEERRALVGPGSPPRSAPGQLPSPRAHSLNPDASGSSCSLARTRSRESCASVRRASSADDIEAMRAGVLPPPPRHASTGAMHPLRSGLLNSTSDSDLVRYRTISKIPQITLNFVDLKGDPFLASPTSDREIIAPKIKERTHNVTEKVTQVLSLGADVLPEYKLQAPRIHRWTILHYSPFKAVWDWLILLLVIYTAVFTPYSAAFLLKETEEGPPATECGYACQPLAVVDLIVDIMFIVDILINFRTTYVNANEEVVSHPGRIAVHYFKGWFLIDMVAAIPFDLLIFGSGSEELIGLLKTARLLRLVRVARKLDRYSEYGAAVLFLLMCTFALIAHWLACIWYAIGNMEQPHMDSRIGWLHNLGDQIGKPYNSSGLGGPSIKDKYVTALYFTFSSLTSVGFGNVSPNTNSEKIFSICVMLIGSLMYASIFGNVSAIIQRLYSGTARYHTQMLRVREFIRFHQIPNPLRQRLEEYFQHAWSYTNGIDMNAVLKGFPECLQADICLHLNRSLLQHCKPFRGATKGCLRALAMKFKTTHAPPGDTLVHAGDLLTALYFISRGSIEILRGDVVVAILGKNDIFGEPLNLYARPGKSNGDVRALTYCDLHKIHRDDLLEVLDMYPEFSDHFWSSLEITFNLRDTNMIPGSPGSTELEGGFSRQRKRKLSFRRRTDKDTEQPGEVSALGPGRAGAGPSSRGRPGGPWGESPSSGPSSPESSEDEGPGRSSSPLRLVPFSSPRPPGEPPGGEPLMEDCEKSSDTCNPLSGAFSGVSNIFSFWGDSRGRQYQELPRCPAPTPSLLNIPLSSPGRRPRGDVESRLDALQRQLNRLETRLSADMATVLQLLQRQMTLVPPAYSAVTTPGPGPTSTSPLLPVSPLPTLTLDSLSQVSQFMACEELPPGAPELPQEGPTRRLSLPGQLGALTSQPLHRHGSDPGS
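Further: peak tail current of the secondary pulse compared with the same well before compound.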

Row | SMILES | hERG current change (%, negative = inhibition) at 10uM
1 | OC(CNCCc1ccccc1)COc1ccc(OCC(O)CNCCc2ccccc2)cc1 (stereo not shown) | 1.24%
2 | CC(C)c1ccc(/C=C(\c2nc3ccccc3[nH]2)S(=O)(=O)c2ccccc2)cc1 | 8.64%
3 | Cn1c(CNC(=O)CNC(=O)Cc2ccc(Cl)cc2)cc(=O)n(C)c1=O | 18.9%
4 | Cc1c(C(=O)NCC2CCCO2)sc2nc(-c3ccc(F)cc3)cn12 (stereo not shown) | -29.7%
5 | COc1cc(C(=O)NC2CCN(Cc3ccccc3)CC2)cc(Cl)c1OC | -44.3%
6 | c1ccc(CN2CCN(c3nc(-c4ccccn4)nc4ccccc34)CC2)cc1 | 5.45%
7 | COc1ccccc1OCC(=O)NCC(C)NC(=O)COc1ccccc1OC (stereo not shown) | 4.93%
8 | NC(=O)COC(=O)c1c2c(nc3ccccc13)CCCCC2 | -23.2%
9 | COCCN1CN(S(=O)(=O)c2ccc(Cl)cc2)c2nc3ccccc3nc21 | -75.9%
10 | O=c1[nH]c(CSc2nnc(COc3ccccc3)n2-c2ccccc2)nc2ccccc12 | -4.92%
11 | COc1ccc(CN2CCN(c3ncnc4scc(-c5ccc(F)cc5)c34)CC2)cc1 | -65.8%
12 | O=C(c1ccccc1)C1CCN(CC(=O)N2CCN(c3ccccc3)CC2)CC1 | -14.9%
13 | COc1ccc2c(c1)OC[C@H]1[C@H]2N2C(=O)CN(CC3CCCO3)C(=O)[C@@]2(C)[C@H]1c1ccccc1 (stereo partly shown) | -1.62%
14 | N#Cc1nc(Cc2cccc3ccccc23)oc1NCCCn1ccnc1 | -71%
15 | CC(CCc1ccccc1)NCC(O)COc1ccccc1 (stereo not shown) | -73.4%
16 | Cc1cccc(-c2nc3ccc(C(=O)NCCN4CCN(C)CC4)cc3nc2-c2cccc(C)c2)c1 | -11.7%
17 | Cc1cc(OCC(=O)N2C[C@H]3C[C@@H](C2)c2cccc(=O)n2C3)c2c(C)cc(=O)oc2c1 | 10.3%
18 | O=S(=O)(Nc1nc2ccc(S(=O)(=O)N3CCCC3)cc2s1)c1ccc(F)cc1 | -2.68%
19 | COc1ccc(C(=O)N[C@H]2CCCCNC2=O)cc1OC1CCN(C(C)C)CC1 | 15.3%
20 | Cc1ccc(-n2nc3c(c2NC(=O)c2ccco2)CS(=O)(=O)C3)cc1 | -25.7%
21 | CCOC(=O)Cc1cc(OC)c(OC)cc1Cc1cc(OC)c(OC)cc1CC(=O)OCC | 9.74%

Row | SMILES | hERG current change (%, negative = inhibition) at 10uM
22 | COC(=O)c1c(N2C(=O)[C@H]3[C@@H](C2=O)[C@]2(C(=O)Nc4c2ccc(C)c4C)N2CCC[C@@H]32)sc(C)c1C | 15.4%
23 | CC(=O)c1ccc([N+](=O)[O-])cc1 | 15.7%
24 | COc1ccc(-n2cc(-c3ccccc3)c3c(N4CCOCC4)ncnc32)cc1 | 22.5%
25 | Cc1ccc(S(=O)(=O)N2CCN(CCNC(=O)C(=O)Nc3ccc(F)cc3)CC2)cc1 | 2.09%
26 | CCOC(=O)C1CCCN(C(=O)c2ccc3nc(-c4cccc(OC)c4)oc3c2)C1 (stereo not shown) | -28.6%
27 | COc1ccccc1N1CCN(CC(O)c2ccc3cc[nH]c3c2)CC1 (stereo not shown) | -69.3%
28 | O=[N+]([O-])c1ccc(O)c(NC(=S)Nc2ccccc2)c1 | 23.9%
29 | COCCNC(=O)CCC1CCN(C/C=C/c2ccccc2OC)CC1 | -3.87%
30 | COCCNC(=S)NC1CC2CCCC(C1)N2Cc1cccs1 (stereo not shown) | -26.7%
31 | C=CCc1cc(C)ccc1OCC(O)CN1CCN(c2ccccc2)CC1 (stereo not shown) | -47.5%
32 | CCCCn1c(=O)n(C)c(=O)c2c(C(F)(F)F)cc(-c3ccncc3)nc21 | -28%
33 | O=C(Nc1ccccc1C(F)(F)F)c1cc(S(=O)(=O)N2CCC3(CC2)OCCO3)ccc1F | -17.1%
34 | CC(O)CNc1nc2ccccc2n1-c1ncnc2sc3c(c12)CCC3 (stereo not shown) | -55.5%
35 | NC(=O)c1ccc(-n2nnnc2SCC(=O)Nc2ccccc2)cc1 | 14.3%
36 | Cc1ccc(/C=C/C(=O)Nc2ccc([N+](=O)[O-])cc2)o1 | -1.05%
37 | COCc1c(C(=O)N2CCN(CCOc3ccccc3)CC2)oc2ccccc12 | -63.5%
38 | CCC(CC)c1nnc(NC(=O)c2cc(C(=O)OC)cc([N+](=O)[O-])c2)s1 | 7.7%
39 | Cc1nc2sccn2c(=O)c1S(=O)(=O)N1CCN(c2ccc(F)cc2)CC1 | -70.2%
40 | COCCCN(C(=S)Nc1cc(Cl)cc(Cl)c1)C(C)c1ccncc1 (stereo not shown) | -70.6%
41 | Cc1ccc(NC(=O)CS(=O)(=O)c2cn(CC(=O)N3CCOCC3)c3ccccc23)cc1 | -0.0981%
42 | Cc1ccc2c(c1)c1nc3ccccc3nc1n2CCN1CCOCC1 | -62.8%

Row | SMILES | hERG current change (%, negative = inhibition) at 10uM
43 | Cc1ccc(N2CC(C(=O)NC3CC3)CC2=O)cc1Cl (stereo not shown) | 10%
44 | CCC1CCCCN1CCCNC(=O)c1csc2c1CCCCC2 (stereo not shown) | -56.7%
45 | O=C(CSc1cc([N+](=O)[O-])cc(S(=O)(=O)Cc2ccccc2)c1)NC1CC1 | -9.88%
46 | COc1ccc(C(=O)C2CCCN(C(=O)c3cccs3)C2)cc1F (stereo not shown) | -8.95%
47 | O=C(C1CCN(Cc2nc(-c3ccc(Cl)cc3)no2)CC1)N1CCOCC1 | -61.9%
48 | CCCc1noc2c1/C(=N\O)CC(CC(C)SCC)C2 (stereo not shown) | -11.1%
49 | Cc1ccc(C)c(Cn2c(=O)c3c(nc4n3CCN4Cc3ccco3)n(C)c2=O)c1 | -3.76%
50 | COCCN1C(=O)c2ccccc2C(C(=O)Nc2ccc3c(c2)OCCO3)C1c1ccc(F)cc1 (stereo not shown) | 17.1%
51 | COc1cccc(CN2CCN(C3CSCCSC3)CC2CCO)c1 (stereo not shown) | -13%
52 | O=C(CSc1ccc2nnc(-c3ccccn3)n2n1)Nc1ccccc1F | -14.7%
53 | O=C(NCCc1cn[nH]c1)C1CCC(=O)N(CCc2cccc(F)c2)C1 (stereo not shown) | 25.1%
54 | CCOC(=O)N1CCC(NS(=O)(=O)c2ccc3c(c2)CCN3C(C)=O)CC1 | -0.517%
55 | Oc1ccc(N2CCN(CC(O)c3ccccc3)CC2)cc1 (stereo not shown) | 10.4%
56 | COc1ccc(Br)cc1CNc1ccccc1.O=C(O)C(=O)O | 9.4%
57 | CCOC(=O)CN1N=C(c2ccc(C)cc2)CCC1=O | -47.2%
58 | CCN1CCN(C(=S)c2ccc([N+](=O)[O-])cc2)CC1 | -36.9%
59 | Cc1cc(=O)[nH]c(Nc2ccc(Cl)cc2)n1 | 15%
60 | CC(=O)N1CCN(c2ccccc2NC(=O)c2ccc(C#N)cc2F)CC1 | -49.6%
61 | CC1=C(C(=O)Nc2ccccc2)C(c2cccs2)NC(=O)N1 (stereo not shown) | 15.6%
62 | Cc1cc(NC(=O)Cc2ccccc2)c2ccccc2n1 | 14.2%
63 | COc1ccccc1N1CCN(C(=O)CCc2nnc3ccc(N4CCCC4)nn23)CC1 | -34.1%

Row | SMILES | hERG current change (%, negative = inhibition) at 10uM
64 | Cc1cccc(C)c1NC(=O)C1(C)c2cccc[n+]2CC(=O)N1Cc1cccs1.[I-] (stereo not shown) | 6.18%
65 | C/C(=N\NC(=O)c1ccc(NS(=O)(=O)c2cccs2)cc1)c1ccccc1 | 22.3%
66 | COc1ccc(C2=NS(=O)(=O)N(C)C(C(=O)N(C)Cc3ccccc3)=C2)cc1 | -69.9%
67 | CCc1cc2c(NCCO)ncnc2s1 | 14.3%
68 | Cc1cccc(NC(=O)CN2C(=O)c3ccccc3C2=O)c1C | 0.742%
69 | COc1cc(OC)c(C(=O)OCC(=O)c2cc(C)n(CC3CCCO3)c2C)cc1OC (stereo not shown) | 13.3%
70 | Cc1ccccc1NC(=O)CSc1nc2ccccc2c(=O)n1C | 1.39%
71 | Nc1n[nH]c(N)c1N=Nc1ccccc1 | 16.7%
72 | OCCC1CN(C/C(Cl)=C/c2ccccc2)CCN1C1CCCC1 (stereo not shown) | -77.4%
73 | CC(=O)Nc1ccc(C(=O)N/C(=C/c2ccccc2)C(=O)N2CCCCC2)cc1 | 4.57%
74 | CC(=O)Nc1ccc(S(=O)(=O)NC2(C(F)(F)F)NC(=O)N(C3CCCCC3)C2=O)cc1 (stereo not shown) | 2.87%
75 | CC(NC(=O)Nc1cccc(Cl)c1)C(c1cccs1)N1CCCC1 (stereo not shown) | -22.8%
76 | O=C(Nc1ccc(C(=O)N2CCCCC2)cc1)c1ccccc1Br | 8.24%
77 | Cc1cc(NS(=O)(=O)c2cccc([N+](=O)[O-])c2)no1 | 28.8%
78 | COc1cc(Cl)ccc1OCc1cc(C(=O)N2C[C@]3(C)C[C@H]2CC(C)(C)C3)no1 | -8.91%
79 | CCCCn1nnc(NC(=O)c2ccc(-c3cccc(Cl)c3)o2)n1 | -40.8%
80 | Cc1ccc(N(Cc2cc3ccccc3[nH]c2=O)C(=O)c2cccs2)cc1C | 9.8%
81 | O=C(CN(Cc1ccco1)C(=O)c1ccc(N2CCCC2=O)cc1)Nc1ccccc1C(F)(F)F | -46.3%
82 | O=C(NC1CCC(O)CC1)c1ccc(-c2ccc(Cl)cc2)o1 (stereo not shown) | -21.8%
